This passage reports outcome and AC50 results from PubChem BioAssay (EPA / NIEHS).

Settings in all cases: mRNA level, 48 h; actives raise or lower the signal
Read-out in assay [1]: Peroxisomal acyl-coenzyme A oxidase 1 (ACOX1) gene, ACOX1 (gene 51)
Put plainly: LTEA_HepaRG_ACOX1: Life Technologies and Expression Analysis (LTEA) Assay for Peroxisomal acyl-coenzyme A oxidase 1 (ACOX1) gene using HepaRG (AID 2283467). The essentials:
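Measured by qRT-PCR against three housekeeping genes: ACOX1 transcript change in human HepaRG cells after 48 h dosing. Concentrations ran up to 100 uM in half-log steps. Curves were fitted bidirectionally relative to 0.5% DMSO.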

Read-out in assay [2]: Alkaline Phosphatase, Placental (ALPP) gene, ALPP (gene 250)
Put plainly: LTEA_HepaRG_ALPP: Life Technologies and Expression Analysis (LTEA) Assay for Alkaline Phosphatase, Placental (ALPP) gene using HepaRG (AID 2283468). The essentials: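 ALPP transcript level, measured by qRT-PCR and normalized to three housekeeping genes (ACTB, GAPDH, POLR2A), after 48 h dosing of differentiated HepaRG in serum-free induction medium. Top concentration 100 uM with half-log dilutions (8 points, 0.5% DMSO, duplicates); bidirectional fitting relative to DMSO.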

Read-out in assay [3]: Bcl-2 (BAD) gene, BAD (gene 572)
The assay can be described thus: LTEA_HepaRG_BAD: Life Technologies and Expression Analysis (LTEA) Assay for Bcl-2 (BAD) gene using HepaRG (AID 2283469). The essentials:
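BAD transcript change, measured by qRT-PCR against three housekeeping genes and fitted in both directions relative to 0.5% DMSO, after 48 h chemical treatment of human HepaRG liver cells at concentrations up to 100 uM.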

Read-out in assay [4]: Bcl-2 (BAX) gene, BAX (gene 581)
The assay can be described thus: LTEA_HepaRG_BAX: Life Technologies and Expression Analysis (LTEA) Assay for Bcl-2 (BAX) gene using HepaRG (AID 2283470). The essentials: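 Concentration-response endpoint fitted in both directions relative to 0.5% DMSO vehicle. Human HepaRG cultures receive test chemicals for 48 h at up to 100 uM; BAX mRNA is quantified by qRT-PCR against housekeeping genes.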

Read-out in assay [5]: adenosine kinase (ADK) gene, ADK (gene 132)
Put plainly: LTEA_HepaRG_ADK: Life Technologies and Expression Analysis (LTEA) Assay for adenosine kinase (ADK) gene using HepaRG (AID 2283471). A digest of the protocol:
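Following 48 h exposure of HepaRG cells in 0.5% DMSO (top concentration 100 uM, duplicate wells), ADK mRNA induction or suppression was measured by qRT-PCR, normalised to ACTB/GAPDH/POLR2A, and fitted bidirectionally relative to vehicle.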

Read-out in assay [6]: Alpha-fetoprotein (AFP) gene, AFP (gene 174)
The assay can be described thus: LTEA_HepaRG_AFP: Life Technologies and Expression Analysis (LTEA) Assay for Alpha-fetoprotein (AFP) gene using HepaRG (AID 2283472). The essentials: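 After a 48 h plating period, cells are moved to serum-free induction medium and dosed in duplicate (100 uM maximum, half-log dilutions, 0.5% DMSO) for another 48 h. Total RNA goes to TaqMan qRT-PCR; AFP signal is housekeeping-normalized.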

Read-out in assay [7]: BCL2L11 (gene 10018)
The assay can be described thus: LTEA_HepaRG_BCL2L11: Life Technologies and Expression Analysis (LTEA) Assay for Bcl-2 (BCL2L11) gene using HepaRG (AID 2283473). The essentials: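 BCL2L11 transcript levels are measured by Fluidigm qRT-PCR, normalized to three housekeeping genes. HepaRG cultures were plated 48 h, then treated 48 h with test chemical (top 100 uM, half-log, 0.5% DMSO vehicle); curves were fitted bidirectionally against DMSO.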

Read-out in assay [8]: Apolipoprotein A-V (APOA5) gene, APOA5 (gene 116519)
Put plainly: LTEA_HepaRG_APOA5: Life Technologies and Expression Analysis (LTEA) Assay for Apolipoprotein A-V (APOA5) gene using HepaRG (AID 2283474). The essentials: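 APOA5 transcript levels were quantified by qRT-PCR, normalized to three housekeeping genes, after 48 h chemical treatment of HepaRG cells (8 points, 100 uM maximum, half-log steps, 0.5% DMSO). Curves fitted in both directions against vehicle.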

Read-out in assay [9]: Apoptosis regulator Bcl-2 (Homo sapiens) (UniProt P10415)
Put plainly: LTEA_HepaRG_BCL2: Life Technologies and Expression Analysis (LTEA) Assay for Bcl-2 gene using HepaRG (AID 2283475).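 Note: BCL2 transcript by TaqMan qRT-PCR normalised to ACTB GAPDH and POLR2A.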 The essentials: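 Expression change of BCL2 mRNA in HepaRG after 48 h dosing, quantified by TaqMan qRT-PCR against three endogenous controls. Concentration-response used eight points up to 100 uM, vehicle 0.5% DMSO.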

Read-out in assay [10]: Bcl-2 (BID) gene, BID (gene 637)
Put plainly: LTEA_HepaRG_BID: Life Technologies and Expression Analysis (LTEA) Assay for Bcl-2 (BID) gene using HepaRG (AID 2283476). A digest of the protocol:
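Gain or loss of BID expression is fitted relative to 0.5% DMSO vehicle. Human HepaRG liver cells received a 48 h chemical exposure over an eight-point concentration range.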

Read-out in assay [11]: Caspase-3 (Homo sapiens) (UniProt P42574)
Put plainly: LTEA_HepaRG_CASP3: Life Technologies and Expression Analysis (LTEA) Assay for cysteine-aspartic acid protease (CASP3) using HepaRG (AID 2283477). A digest of the protocol:
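Expression of CASP3 was quantified by TaqMan qRT-PCR against three housekeeping genes (ACTB, GAPDH, POLR2A), bidirectionally versus 0.5% DMSO. HepaRG cultures received compounds in duplicate, top 100 uM with half-log steps, for 48 h in serum-free induction medium.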

Read-out in assay [12]: Cytochrome P450 (CYP24A1), CYP24A1 (gene 1591)
Put plainly: LTEA_HepaRG_CYP24A1: Life Technologies and Expression Analysis (LTEA) Assay for Cytochrome P450 (CYP24A1) using HepaRG (AID 2283478). The essentials: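 mRNA of CYP24A1 quantified by TaqMan qRT-PCR (ACTB/GAPDH/POLR2A normalization) after 48 h chemical exposure of HepaRG cells, top concentration 100 uM, half-log steps, 0.5% DMSO vehicle, duplicates. Curves fitted bidirectionally against DMSO baseline.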

Read-out in assay [13]: cysteine-aspartic acid protease (CASP8), CASP8 (gene 841)
The assay can be described thus: LTEA_HepaRG_CASP8: Life Technologies and Expression Analysis (LTEA) Assay for cysteine-aspartic acid protease (CASP8) using HepaRG (AID 2283480). The essentials:
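HepaRG, 48 h exposure, duplicate wells; 8 conc, half-log from 100 uM, 0.5% DMSO. Serum-free induction medium. CASP8 mRNA by TaqMan qRT-PCR, norm. ACTB/GAPDH/POLR2A; gain/loss fitted vs DMSO.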

Read-out in assay [14]: Cytochrome P450 2C19 (Homo sapiens) (UniProt P33261)
The assay can be described thus: LTEA_HepaRG_CYP2C19: Life Technologies and Expression Analysis (LTEA) Assay for CYP2C19 using HepaRG (AID 2283482). A digest of the protocol:
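CYP2C19 transcript levels by qRT-PCR, normalized to three housekeeping genes, in HepaRG cells after 48 h chemical exposure. Eight-point half-log series topping at 100 uM, 0.5% DMSO vehicle. Increases and decreases both fitted against DMSO.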

Read-out in assay [15]: CYP2C8 (gene 1558)
Put plainly: LTEA_HepaRG_CYP2C8: Life Technologies and Expression Analysis (LTEA) Assay for CYP2C8 using HepaRG (AID 2283483). The essentials:
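CYP2C8 mRNA induction or loss, by qRT-PCR normalized to ACTB/GAPDH/POLR2A, is read in HepaRG cells after 48 h treatment. Concentrations run from 100 uM down in half-log dilutions, with 0.5% DMSO as vehicle and baseline.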

Read-out in assay [16]: CYP2C9 (gene 1559)
Put plainly: LTEA_HepaRG_CYP2C9: Life Technologies and Expression Analysis (LTEA) Assay for CYP2C9 using HepaRG (AID 2283484). The essentials: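 Cells plated 48 h, switched to serum-free induction medium, then treated in duplicate for 48 h at eight concentrations (max 100 uM, 0.5% DMSO). RNA then analysed by qRT-PCR for CYP2C9; curves fitted in both directions relative to DMSO.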

Read-out in assay [17]: CYP2E1 (gene 1571)
Put plainly: LTEA_HepaRG_CYP2E1: Life Technologies and Expression Analysis (LTEA) Assay for CYP2E1 using HepaRG (AID 2283485). A digest of the protocol:
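Differentiated HepaRG cells were treated in duplicate for 48 h with chemicals in 0.5% DMSO, from 100 uM downward in half-log dilutions. RNA was then analysed by qRT-PCR for CYP2E1 induction or loss.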

Read-out in assay [18]: CYP4A11 (gene 1579)
The assay can be described thus: LTEA_HepaRG_CYP4A11: Life Technologies and Expression Analysis (LTEA) Assay for CYP4A11 using HepaRG (AID 2283486). A digest of the protocol:
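Readout is CYP4A11 transcript level by qRT-PCR, normalized to three housekeeping genes and fitted bidirectionally against 0.5% DMSO. Human HepaRG cells were treated 48 h, in duplicate, with an 8-point half-log series topping at 100 uM.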

Read-out in assay [19]: Cytochrome P450 (CYP1A2), CYP1A2 (gene 1544)
The assay can be described thus: LTEA_HepaRG_CYP1A2: Life Technologies and Expression Analysis (LTEA) Assay for Cytochrome P450 (CYP1A2) using HepaRG (AID 2283479). The essentials: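 CYP1A2 transcript measured by TaqMan qRT-PCR against three housekeeping genes after 48-hour chemical exposure of HepaRG cells. Eight-point half-log series topping at 100 uM in 0.5% DMSO, duplicates; gain or loss fitted relative to vehicle.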

Read-out in assay [20]: Cytochrome P450 (CYP2B6), CYP2B6 (gene 1555)
Put plainly: LTEA_HepaRG_CYP2B6: Life Technologies and Expression Analysis (LTEA) Assay for Cytochrome P450 (CYP2B6) using HepaRG (AID 2283481). The essentials: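 CYP2B6 transcript level quantified by qRT-PCR against three housekeeping genes, fitted bidirectionally relative to DMSO. HepaRG cultures received chemicals for 48 h, 8-point half-log series from 100 uM in 0.5% DMSO, duplicate wells, serum-free induction medium.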

Activity calls are given as the source filed them. Rule for the calls: active = hit-call score of the fitted dose curve at least 0.9, where 1 is the maximum; inactive = score below 0.9.

Chain of Caspase-3 (Homo sapiens) (P42574 whole entry, looked up): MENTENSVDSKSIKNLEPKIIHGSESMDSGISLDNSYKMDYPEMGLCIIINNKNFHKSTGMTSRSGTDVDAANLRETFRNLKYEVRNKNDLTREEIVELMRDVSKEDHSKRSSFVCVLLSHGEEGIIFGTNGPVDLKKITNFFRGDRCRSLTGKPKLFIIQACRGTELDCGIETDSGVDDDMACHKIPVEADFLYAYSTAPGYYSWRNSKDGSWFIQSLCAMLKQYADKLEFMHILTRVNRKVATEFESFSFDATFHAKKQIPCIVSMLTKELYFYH
Chain of Apoptosis regulator Bcl-2 (Homo sapiens) (P10415 whole entry, looked up): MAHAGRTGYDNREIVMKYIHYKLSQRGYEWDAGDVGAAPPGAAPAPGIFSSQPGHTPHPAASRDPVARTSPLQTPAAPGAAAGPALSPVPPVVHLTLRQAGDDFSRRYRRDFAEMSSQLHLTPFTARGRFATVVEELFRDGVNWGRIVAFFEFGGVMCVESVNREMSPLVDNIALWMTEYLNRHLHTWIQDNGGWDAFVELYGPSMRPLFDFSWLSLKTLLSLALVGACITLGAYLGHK
Chain of Cytochrome P450 2C19 (Homo sapiens) (P33261 whole entry, looked up): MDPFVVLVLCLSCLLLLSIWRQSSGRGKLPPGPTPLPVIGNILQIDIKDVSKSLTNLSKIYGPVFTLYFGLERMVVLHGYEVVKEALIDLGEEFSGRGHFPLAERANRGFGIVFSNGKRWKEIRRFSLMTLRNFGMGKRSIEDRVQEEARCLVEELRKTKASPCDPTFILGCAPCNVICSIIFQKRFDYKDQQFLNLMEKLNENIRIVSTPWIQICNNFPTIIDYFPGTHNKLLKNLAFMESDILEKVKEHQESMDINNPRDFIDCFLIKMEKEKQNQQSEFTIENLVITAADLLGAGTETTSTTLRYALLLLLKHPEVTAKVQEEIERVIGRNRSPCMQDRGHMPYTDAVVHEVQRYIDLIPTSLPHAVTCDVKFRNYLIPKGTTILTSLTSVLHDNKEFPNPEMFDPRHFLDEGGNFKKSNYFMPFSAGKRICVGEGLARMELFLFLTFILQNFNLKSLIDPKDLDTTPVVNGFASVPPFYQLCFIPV

`COC(=O)CCC(=O)OC`: the call in [1], in assay [2], in assay [3], in [4], in [5] and in assay [6] was inactive. The result in assay [7], in assay [8], in assay [9], in [10], in assay [11] and in [12] was inactive. For the same compound, the compound was classed as inactive in assay [13], in assay [14], in assay [15], in [16], in [17] and in [18].

Broadly, the AC50 is the concentration giving half of the maximal activity seen. In the case of `CCCCC(CC)COC(=O)CCCCCCCC(=O)OCC(CC)CCCC` (stereo unspecified), the outcome in assay [1], in [2], in assay [3], in assay [5], in [6] and in assay [7] was inactive. In addition, the result in assay [8], in assay [9], in assay [10], in assay [11], in assay [12] and in assay [19] was inactive. In addition, the compound was called inactive in assay [13], in assay [14], in assay [15], in assay [16], in assay [17] and in assay [18]. Moreover, the concentration at half-maximal activity (AC50) in assay [20] is 30.9 µM (active).

`O=C(Oc1ccccc1)c1cccc(C(=O)Oc2ccccc2)c1`: the compound was classed as inactive in [1], in assay [2], in assay [3], in [4], in assay [5] and in assay [6]. Besides, the compound was called inactive in assay [7], in assay [8], in assay [9], in assay [10], in [11] and in [12]. The call in assay [13], in assay [14], in [15], in [16], in assay [17] and in assay [18] was inactive.

As to `O=C1OC(c2ccc(O)cc2)(c2ccc(O)cc2)c2ccccc21`, the AC50 in assay [1] was 50 µM (active); in assay [6], 77.4 µM (active); in [9], 50 µM (active); in assay [19] it was 72.4 µM (active); in [20], 84.7 µM (active); in assay [14], 76.9 µM (active). The concentration at half-maximal activity (AC50) in assay [15] is 78.7 µM (active); in assay [16] it was 82 µM (active); in assay [18] it was 80.1 µM (active). For the same compound, the result in assay [2], in assay [3], in assay [5], in [7], in assay [8] and in assay [10] was inactive. The result in [11], in assay [12], in assay [13] and in assay [17] was inactive.

`Cn1cnc2c1c(=O)[nH]c(=O)n2C`: the call in assay [1], in [2], in assay [3], in assay [4], in assay [5] and in [6] was inactive. In addition, the outcome in assay [7], in assay [8], in assay [9], in [10], in assay [11] and in assay [13] was inactive.
